Screening results from PubChem BioAssay.
The list is not random: actives were taken first. Their share in the collection is about 12%.
Sm TGR block: S. mansoni TGR enzyme inhibition; Q962Y6; purified TGR, DTNB reduction, TNB absorbance 405 nm; Potency, µM (series often up to 114 µM), for inactives: at the top dose activity change, negative = inhibition, usual class: inhibitors; 360,000 compounds, 3% hits; AID 485364; active means well fitted inhibition curve with a large enough effect; inconclusive means small, poorly fitted or top-dose-only effect; inactive means no such curve, though single readings can be large or run the other way; further: potency means the concentration at half of the fitted maximal effect; on the % scale 0 is the no-effect control and ±100 the full control effect; nearly all actives have a fitted effect of over 60% in size
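First, TGR (20 nM dispensed) and NADPH were mixed with compound. Second, a 15 min room-temperature incubation followed. Third, further NADPH and then DTNB were added to start the reaction. Finally, TNB absorbance was monitored kinetically.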
FMDV inh: foot and mouth disease virus antiviral activity | FMDV antiviral cell-based qHTS | Potency, µM (doses to about 57.9 µM), inactives show top-dose activity change, negative = inhibition, hits mostly inhibitors | 410,000 compounds, 1.2% hits | AID 1159524; calls by dose curve; tested in HEK293T cells; further: read-out not given here; potency means the concentration at half of the fitted maximal effect; on the % scale 0 is the no-effect control and ±100 the full control effect; nearly all actives have a fitted effect of over 45% in size
Cycloheximide cs: counter-screen for Shiga toxin inhibitors: cycloheximide protein synthesis inhibition | cell reporter, cycloheximide protein synthesis inhibition counterscreen | max response, % | 300,000 compounds, 12% hits | AID 2314; in the data active means max response mostly above about 13%, no sharp cut-off; inactive means mostly below about 14%; further: read at 38.3 µM for the half of the compounds with a filed dose; 0% is about no effect
Shiga inhibitor: Shiga toxin inhibition | Vero cells, Shiga toxin protein synthesis inhibition reporter | inhibition, % at 38.7 µM | 290,000 compounds, 9.2% hits; in the data active means inhibition mostly above about 28%, no sharp cut-off; inactive means mostly below about 43%; further: 0% is about no effect
* marks the source's active call; other numbers are inactive results; ? = inconclusive; nt = no result given; + = active, no number.

SMILES	Sm TGR block	FMDV inh	Cycloheximide cs	Shiga inhibitor
Oc1ccccc1-c1nc(NCc2ccco2)c2ccccc2n1	-15%	13%	25*	36*
CC1(C)OC(C)(C)/C(=C\c2ccc(OCC(N)=O)cc2)C1=O	-23%	-19%	nt	nt
Cc1ccc(Cl)cc1N(C)C(=O)c1cc2ccc3cccnc3c2[nH]1	8%	7%	nt	nt
Cc1oc(-c2ccc(Cl)cc2)nc1CS(=O)CC(=O)NCc1ccc2c(c1)OCO2 (stereo not given)	14µM*	-28%	5	2
Cc1nc(NCc2ccccc2)sc1C(=O)Nc1ccccc1	-9%	30%	26*	50*
CC(=O)c1ccc(NC(=O)c2cc(-c3ccc4c(c3)OCO4)on2)cc1	4%	-5%	nt	nt
COC(=O)c1ccc(C2C(Oc3ccccc3)C(=O)N2CCc2ccc(F)cc2)cc1 (stereo not given)	2%	32%	-4	-4
COc1ccc(C(=O)NCCNC(=O)c2ccccn2)cc1	8%	13%	-2	7
C(=C\c1nccc2c1[nH]c1ccccc12)/c1ccccc1	11%	0%	33*	85*
N#CC1=C(SCC(=O)c2ccccc2)NC2=C(C(=O)CCC2)C1c1ccco1 (stereo not given)	?	-12%	66*	72*
COC(=O)C1=C(c2ccc(OC(F)(F)F)cc2)C[C@@H]2CC[C@H]1N2C(=O)NCc1cccc2ccccc12	3%	13µM*	nt	nt
CC(C)C(=O)Nc1ccc(NC(=S)NC(=O)c2ccccc2F)cc1	0%	13%	15*	30
O=CC1=C(N2CCOCC2)/C(=C\c2ccccc2)CC1	25µM*	-5%	17	23
Cc1ccc2nc(-c3ccccc3)oc(=O)c2c1	2%	39%	1	14
Cc1ccccc1OCC(=O)OCC(=O)NCc1ccccc1Cl	nt	-5%	nt	nt
O=c1cc(C(F)(F)F)[nH]c(=S)n1-c1ccccc1	22µM*	0%	1	-2
Cn1cnc(S(=O)(=O)N2CCCC(C(=O)NCc3ccccc3Cl)C2)c1 (stereo not given)	1%	25%	nt	nt
C=CCNC(=S)Nc1ccc2nsnc2c1	?	27%	0	11
CCOc1ncccc1C(=O)OCc1ccc(C(=O)OC)cc1	0%	14%	81*	98*
COc1ccc(OCC(=O)Nc2ccc(C(=O)OCc3cc(=O)n4nc(C)sc4n3)cc2)cc1	1%	10µM*	nt	nt
CC(=O)c1ccc(Nc2nc(-c3sc(C)nc3C)cs2)cc1	nt	25µM*	nt	nt
CC1(C)CC(=O)C(C=Nc2ccc(O)c(N=CC3=C(O)CC(C)(C)CC3=O)c2)=C(O)C1	8%	7%	1	15
Cc1ccc(Cl)c2c(N=Nc3ccccc3)c(O)[nH]c12	1%	58%	18*	66*
CC(=O)C1=C(C)NC(SCC(=O)c2ccc(Cl)cc2)=C(C#N)C1CC(C)C (stereo not given)	?	-14%	-2	-7
COc1cccc(C(=O)NCC2Cc3cccc(-c4nc(C)cnc4C)c3O2)c1OC (stereo not given)	nt	-3%	nt	nt
SMILES	Sm TGR block	FMDV inh	Cycloheximide cs	Shiga inhibitor
Cc1cccc(Cn2c(COc3ccccc3)nc3ccccc32)c1	-2%	-22%	nt	nt
CCn1c(COc2ccccc2)nc2ccccc21	-21%	8%	24*	36*
CSc1cccc(NC(=S)N2CCC(N(C)C3CCCCC3C)CC2)c1 (stereo not given)	22µM*	-20%	1	13
CCN(CC)C(=O)Cn1c(=O)n(CCc2ccccc2)c(=O)c2ccccc21	0%	-26%	nt	nt
Cc1nc(N2CCCC2)ncc1C(=O)Nc1ccc(F)cc1F	0%	25%	nt	nt
Cc1ccc(SC[C@H](c2ccccc2)N2CCN(C)CCC2=O)cc1	40µM*	50%	44*	97*
FC(F)(F)c1cccc(NC(=S)Nc2ccc(Cl)cc2Cl)c1	22µM*	?	-4	-8
COc1ccc(N2C(=O)CC(Sc3nc4ccccc4s3)C2=O)cc1 (stereo not given)	22µM*	20%	7	-1
CCN(CC)S(=O)(=O)c1ccc2oc(C(=O)NCC3COc4ccccc4O3)c(C)c2c1 (stereo not given)	0%	?	5	5
COc1ccc(CCC(=O)NCc2nc3cccnc3n2Cc2ccc(C)cc2)cc1	-1%	-10%	nt	nt
Cc1cccc(C(=O)N2CCCC(N3CCN(c4cccc(Cl)c4)CC3)C2)n1 (stereo not given)	-2%	-8%	21*	15
CSc1ccccc1OCc1cc(C(=O)N2CCN(c3ccccc3)CC2C)no1 (stereo not given)	14%	6%	57*	99*
O=[N+]([O-])c1ccccc1/C=N/OCc1ccccc1	-10%	69%	31*	104*
COc1ccc(OCCn2c(C)nc3ccccc32)cc1	nt	0%	nt	nt
Cc1[nH]c2ccccc2c1C(c1ccccn1)N1CCCC1 (stereo not given)	?	-8%	8	2
Brc1ccc(-c2csc(-c3c[nH]c4ccccc34)n2)cc1	11%	29%	34*	86*
O=C(NCc1nc2ccccc2[nH]1)c1ccccc1F	72%	41%	33*	72*
Cc1ccc(NC(=O)c2ccccc2F)c(NC(=O)c2ccccc2F)c1	nt	8%	nt	nt
Cc1cc(NC(=O)CSc2nc(-c3ccc(Cl)cc3)cs2)no1	-16%	-26%	-3	21
COc1ccc(S(=O)(=O)N=Nc2c(O)[nH]c3ccccc23)cc1	?	16%	4	11
O=C(CSc1n[nH]c(=O)n1-c1cccnc1)N1CCOCC1	8%	-14%	20*	4
O=C(N/N=C/c1cccc2ccccc12)c1ccncc1	8%	17%	14	15
COc1ccccc1OCC(=O)NCC1(N(C)C)CCCCC1	10%	-3%	nt	nt
COc1cccc(Nc2ccccc2C(=O)O)c1	nt	59%	13	20
COc1ccc(-n2c(O)c(C=NCc3ccc4c(c3)OCO4)c(=O)[nH]c2=O)cc1	14µM*	-2%	-2	-2
SMILES	Sm TGR block	FMDV inh	Cycloheximide cs	Shiga inhibitor
O=C(Nc1cccc(O)c1)c1cc(-c2ccccc2Cl)on1	1%	11µM*	6	-12
CCOC(=O)c1ccc(NC(=S)NNC(=O)C2(C)CC2(Cl)Cl)cc1 (stereo not given)	-7%	-18%	15	+
CCN(C(=O)C1CCN(S(=O)(=O)c2c(C)noc2/C=C/c2ccc(C)cc2)CC1)c1cccc(C)c1	4%	-22%	nt	nt
Oc1[nH]c2ccccc2c1/C=N/N1CCCCC1	-6%	18%	9	-4
CC(C)c1nc(C(=O)N2CCCC(N3CCN(c4cccc(Cl)c4)CC3)C2)cs1 (stereo not given)	-20%	-25%	-3	-15
CCCCOC(=O)Oc1ccc2c(=O)c(Oc3cccc(C)c3)coc2c1	-1%	23%	35*	11
CCC(C)(C)c1nnc(NC(=O)c2cccc([N+](=O)[O-])c2)s1	0%	22%	14*	76*
